# Measurements taken from paper PMC4336329 (PLoS ONE, 2015).
# The whole screen tested about 310,000 compounds, of which about 14,000 (4.5%) showed an effect of 50% or more. Effects have a minus sign here. The full list was thinned out, with strong results kept by preference.
# Target: human ether-à-go-go-related gene (hERG) potassium channel (human, UniProt Q12809)
# Assay: primary screen, population patch clamp on CHO cells stably expressing hERG; higher = less effect of the substance
# 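Further: peak tail current of the secondary pulse compared with the same well before compound.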
# Sequence of human ether-à-go-go-related gene (hERG) potassium channel (Q12809 whole entry, looked up): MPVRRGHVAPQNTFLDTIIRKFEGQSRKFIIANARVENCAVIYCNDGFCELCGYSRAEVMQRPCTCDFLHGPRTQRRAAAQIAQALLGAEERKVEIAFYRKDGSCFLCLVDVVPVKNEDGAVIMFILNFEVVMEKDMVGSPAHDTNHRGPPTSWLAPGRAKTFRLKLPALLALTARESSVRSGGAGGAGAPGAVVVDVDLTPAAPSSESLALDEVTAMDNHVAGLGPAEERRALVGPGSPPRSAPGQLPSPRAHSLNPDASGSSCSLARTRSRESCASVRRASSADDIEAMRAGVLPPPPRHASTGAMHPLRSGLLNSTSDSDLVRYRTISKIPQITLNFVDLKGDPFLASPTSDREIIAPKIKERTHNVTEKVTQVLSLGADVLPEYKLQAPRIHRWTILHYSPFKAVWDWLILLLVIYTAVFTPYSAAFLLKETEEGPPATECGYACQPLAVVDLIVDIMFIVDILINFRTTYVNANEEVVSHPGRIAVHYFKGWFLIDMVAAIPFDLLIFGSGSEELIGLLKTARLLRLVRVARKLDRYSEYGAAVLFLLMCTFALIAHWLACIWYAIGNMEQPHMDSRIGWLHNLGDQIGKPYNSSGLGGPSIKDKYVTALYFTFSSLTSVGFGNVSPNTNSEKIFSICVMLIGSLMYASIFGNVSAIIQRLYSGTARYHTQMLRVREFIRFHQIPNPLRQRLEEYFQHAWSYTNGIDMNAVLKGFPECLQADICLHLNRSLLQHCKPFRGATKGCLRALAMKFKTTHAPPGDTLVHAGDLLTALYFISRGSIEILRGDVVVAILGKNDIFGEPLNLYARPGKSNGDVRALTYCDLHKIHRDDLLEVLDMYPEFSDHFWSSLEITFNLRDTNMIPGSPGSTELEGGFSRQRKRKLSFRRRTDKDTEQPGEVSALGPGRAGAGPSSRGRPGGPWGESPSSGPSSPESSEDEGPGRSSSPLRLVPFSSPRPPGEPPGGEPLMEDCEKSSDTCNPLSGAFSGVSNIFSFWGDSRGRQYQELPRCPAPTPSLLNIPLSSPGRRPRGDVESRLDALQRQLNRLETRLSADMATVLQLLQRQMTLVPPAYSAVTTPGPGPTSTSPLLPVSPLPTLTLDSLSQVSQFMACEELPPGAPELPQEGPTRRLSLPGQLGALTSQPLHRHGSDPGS
row,SMILES,"hERG current change (%, negative = inhibition) at 10uM"
1,CN1CCN(NC(=O)c2ccc(S(=O)(=O)N3CC4(C)CC3CC(C)(C)C4)cc2)CC1.Cl (centres unmarked),-2.07%
2,CN1CCc2c1nc1ccccc1c2NC(=O)CN1CCCC1,-1.61%
3,COc1ccc(CCNCC2C(Oc3ccc(Cl)cc3)C(=O)N2c2ccccc2C)cc1OC.Cl (centres unmarked),-41%
4,COc1ccc(OCC(=O)Nc2ccccc2OC(F)F)cc1,-22.2%
5,O=C(CCCCCN1C(=O)c2cccc3cccc(c23)C1=O)NCc1ccco1,13.2%
6,CC(C)CC(=O)N1CCN(Cc2ccc3c(c2)OCO3)CC1,0.479%
7,O=C(CCNC(=O)c1ccc(Cl)cc1)NCC(c1ccco1)N1CCCCC1 (centres unmarked),-31%
8,Cc1ccc(SCCN2CCN(Cc3ccccc3)CC2)cc1.O=C(O)C(=O)O,-37%
9,O=C(CSc1nc2ncc(Br)cc2[nH]1)c1ccc([N+](=O)[O-])cc1,-66.9%
10,C=CCNC(=O)C1CC2Cn3c(nc4cc(C)c(C)cc43)C2N1C (centres unmarked),-7.6%
11,OCC1(CCOc2ccccc2)CCN(Cc2ccc3cccc(F)c3n2)CC1,-83%
12,CC1CCCC(NC(=O)CCNC(=O)c2ccc(Br)cc2)C1C (centres unmarked),-0.231%
13,O=C(CSc1nnnn1-c1ccc2c(c1)OCCO2)N1CCN(C(=O)c2ccco2)CC1,-16.6%
14,CC1(C)CC(CC(=O)NNc2nc(-c3ccccc3)cs2)C(=O)O1 (centres unmarked),-2.28%
15,Cc1cccc(OCCNc2cc(N3CCOCC3)ccc2[N+](=O)[O-])c1,-12.8%
16,COc1ccc(C(=O)OCC(=O)NC(C)CCc2ccccc2)cc1OC (centres unmarked),0.524%
17,O=C(/C=C/c1ccc([N+](=O)[O-])s1)N1CCN(c2ccccc2)CC1,-37%
18,CCC1Oc2ccc(C)cc2N(CC(=O)NCCC2=CCCCC2)C1=O (centres unmarked),-16%
19,CC(=O)c1ccc(S(=O)(=O)N2CCCC(N(C)CCc3ccccc3)C2)cc1 (centres unmarked),-81.2%
20,O=C(/C=C/c1ccccc1)Nc1cc(S(=O)(=O)N2CCOCC2)ccc1N1CCCC1,-1.04%
21,COc1ccc(Nc2nc(NCc3ccco3)nc(N/N=C/c3ccccc3F)n2)cc1,-12.3%
22,CCn1nnnc1SCC(=O)N1CCN(c2ccccc2)CC1,-10.4%
23,C/C(=N\Nc1nc2ccccc2[nH]1)c1ccc(C)o1,-17.7%
24,CCOC(=O)N1CCC(NC(=O)C2CCCN(Cc3nc(-c4cccc(C)c4)oc3C)C2)CC1 (centres unmarked),-63.6%
25,CCN(CC(=O)Nc1c(F)cccc1F)C(=O)COc1ccc2c(c1)CCC2,-2.81%
26,CCNc1nc(CN2CCOCC2)nc2sc3c(c12)CCC3,-7.54%
